Test results from ChEMBL document CHEMBL3988442, “University of Dundee, Small-Polar-MMV Screening Library” (2021).

What follows are molecules tested against AMP-activated protein kinase, AMPK (Homo sapiens) (UniProt P54646+O43741+P54619+Q9UGJ0+Q9Y478+Q13131+Q9UGI9) (assay: AMP-dependent Kinase enzyme assay. An in vitro enzyme assay that detects ADP turnover that is directly proportional to AMPK activity. This uses naive AMPK that is activated during the assay with MK-8722). Settings: 30 µM.
Assay type: functional
Parameters: scale not given: direction of the effect not stated beside the values

SMILES	Percent Effect
COc1c(C2CCCN2CC(=O)N(C)c2nccs2)c(C)nn1C (stereo not given)	5.92%
c1ccc(OCCNC2=NCCCN2)cc1	-8.51%
O=C1CN(Cc2cn(C3CCN(C4CSCCSC4)CC3)nn2)CCN1	-9.53%
O=C(c1cccc2ccnn12)N1CCC[C@H]1CN1CCCC1	-0.374%
COc1ccc(OC)c(-c2cc(C(=O)NCC3(CO)CC3)n(C)n2)c1	-3.88%
COc1c(F)cc(NC(=O)N2CCC(CSC)C2)cc1F (stereo not given)	2.71%
O=C(c1cc(C2CC2)n[nH]1)N1C[C@H]2CC[C@](O)(c3ccccc3F)[C@H]2C1	16%
CCN(C)C[C@@H]1CN(C(=O)c2cc(C(F)(F)F)n[nH]2)C[C@@H]1CO	7.62%
CC(C(=O)N1CCC(c2[nH]ncc2-c2ccccc2)CC1)n1cncn1 (stereo not given)	-1.59%
CCOc1ccc(Cl)cc1CCNC(=O)c1ccc(=O)n(C)c1	7.18%
c1cc(N2CCC(CN3CCOCC3)CC2)c2sccc2n1	2.28%
Cc1ccccc1S(=O)(=O)N(C)[C@@H]1CC[C@@H](n2ccnc2C)[C@@H]1O	-13.8%
CCC1(CC)CC(=O)N(CC(O)c2ccc(Cl)cc2)C1=O (stereo not given)	7.86%
COCCCN1CCCC(c2nccn2CC2CCC2)C1 (stereo not given)	0.821%
O=C(Cc1ccsc1)N1CCC[C@@H]1Cn1c(=O)oc2ccccc21	28.3%
CC(C)(C)OC(=O)N[C@H]1CCN(c2cncc(Br)c2)C1	6.52%
Cc1cccc(C(C)C)c1NC(=O)CN(C)C(C)c1nccs1 (stereo not given)	-7.09%
O=C(Nc1ccc(-n2ccc(C(=O)O)n2)cc1)c1ccccc1	4.07%
CC(=O)N[C@H]1CN(S(=O)(=O)N(C)Cc2ccccc2)C[C@@H]1C1CC1	1.32%
Cc1cc(C(=O)N(C)CCN(C)C(=O)OC(C)(C)C)oc1C	5.9%

SMILES	Percent Effect
Cc1noc(C)c1-c1n[nH]c2c1CN(S(=O)(=O)c1ccsc1)CC2	7.37%
O=C(C1CNCCN1C(=O)CCOc1ccccc1)N1CCOCC1 (stereo not given)	13%
NC(=O)c1csc(N2C[C@@H](CN3CCCCC3)[C@@H](CO)C2)n1	-3.06%
O=C(NCC1CCCO1)Nc1nnc(C(F)(F)F)s1 (stereo not given)	3.01%
COc1ccc2c(c1)OCC(C(=O)NCc1nc3c(s1)CCCC3)C2 (stereo not given)	8.94%
CCC(C(=O)N(Cc1ccccc1OC)C1CC1)n1cccn1 (stereo not given)	0.528%
Cc1cc(N2CCC(n3cc(CN4CCC[C@@H]4CO)nn3)CC2)ccn1	-0.25%
Cc1ccc(OCC2CCCN(C(=O)c3csc(CN(C)C)n3)C2)cc1 (stereo not given)	14.7%
Fc1ccc(C2(CNCCc3cccs3)CCOC2)cc1 (stereo not given)	-3.1%
O=C(Cn1ccc(=O)[nH]c1=O)NCc1cccnc1OCC(F)(F)F	-4.52%
CSCCC(=O)N1CCN(CC(C)O)CC1 (stereo not given)	-1.95%
Cc1cnn(CCNCC(=O)N2CCN(c3ncccn3)CC2)c1	-6.6%
c1nc(N2CCCC2)ncc1CN1CCCC(CN2CCCCC2)C1 (stereo not given)	-7.34%
CCc1n[nH]c(C(=O)N2CCC3(CCCN(CCOC)C3=O)C2)c1C (stereo not given)	6.73%
Cc1cnc(N2CCN(C(C)C(N)=O)CC2)nc1 (stereo not given)	-0.289%
O=C(Cn1nc2ccccc2n1)N1CCCC(O)(CN2CCCC2)C1 (stereo not given)	-2.27%
CCn1cnnc1CNC(=O)c1ccc(Br)cc1F	-10.5%
O=C(CCn1cncn1)NCCOc1cccc(Cl)c1	-7.83%
CC(C)Oc1ccccc1CNC(=O)N(C)CC(F)F	1.53%
O=C(CCc1ccsc1)NCC1CCN(C2CC2)C1 (stereo not given)	-5.43%
